Results taken from PubChem BioAssay (EPA / NIEHS).
“And” between values parts separate entries of the source, which are not always exact repeats. Equal values may be shown once. Inconclusive results are not listed. Where a structure was tested more than once in an assay, its records may differ in their call. The source made the active and inactive calls. Rule for the calls, unless noted: active = hit-call score of the fitted dose curve at least 0.9, where 1 is the maximum; inactive = score below 0.9.

What was measured:
[1] = CCTE_Shafer_MEA_acute_per_network_burst_spike_number_mean: CCTE's Neural Acute Assay for Average Number of Spikes in a Network Burst, Shafer Lab (AID 2284019);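 for AC50: curve fitted for loss of signal so actives reduce spikes per network burst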
Outline: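 Acute exposure of rat primary cortical networks (DIV 13/15) on MEAs; adaptive spike detection at 8x rms noise, 37 C. Percent change in spikes per network burst after 40 min with compound (0.03-40 uM), negative direction vs DMSO.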

[2] = CCTE_Shafer_MEA_acute_per_network_burst_spike_number_std: CCTE's Neural Acute Assay for Standard Deviation of Number of Spikes in a Network Burst, Shafer Lab (AID 2284020);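 note: fitted for decrease in spike-number SD versus DMSO so actives lower it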
Outline: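 Acute MEA exposure, rat cortical neurons, 0.03-40 uM. Per-well % change versus own baseline; DMSO as negative control.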

[3] = CCTE_Shafer_MEA_acute_network_burst_percentage: CCTE's Neural Acute Assay for Percentage of Network Bursts, Shafer Lab (AID 2284022);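 note: curves fitted for loss so actives lower network burst percentage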
Outline: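 Primary rat cortical neurons on 16-electrode MEA wells, treated on DIV 13 or 15 with compound (0.03-40 uM); 40-min baseline and 40-min post-exposure recordings at 37 C. Value is percent change in spikes within network bursts versus baseline, DMSO negative control.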

[4] = CCTE_Shafer_MEA_acute_cross_correlation_area: CCTE's Neural Acute Assay for Area of Cross Correlation, Shafer Lab (AID 2284024);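 note: area under pooled inter-electrode spike cross-correlation near zero lag as percent change from own baseline; curves fitted for loss of cross-correlation area so actives lower synchrony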
Outline: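 Primary rat cortical neurons on 48-well MEA plates (16 electrodes/well) were recorded 40 min at baseline on DIV 13 or 15, then 40 min with compound (0.03-40 uM) at 37 C; cross-correlation area expressed as percent change from baseline.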

[5] = CCTE_Shafer_MEA_acute_cross_correlation_HWHM: CCTE's Neural Acute Assay for Cross Correlation at Half Width at Half Maximum, Shafer Lab (AID 2284026);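 note: percent change per well from pre-dose baseline in spike cross-correlogram half width; hits are a decrease in cross-correlogram half width relative to DMSO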
Outline: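 Primary rat cortical neurons on 16-electrode MEA wells; 40-min baseline on DIV 13 or 15, then 40-min recording with compound (0.03-40 uM) at 37 C. HWHM of spike cross-correlogram expressed as percent change from baseline per well, DMSO reference.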

[6] = CCTE_Shafer_MEA_acute_synchrony_index: CCTE's Neural Acute Assay for Synchrony, Shafer Lab (AID 2284027);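 note: network synchrony index of spontaneous spiking in primary rat cortical neurons on MEAs; fitted for loss of signal so actives lower synchrony relative to DMSO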
Outline: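 The synchrony index is taken as percent change per well between a 40 min baseline and a 40 min recording with compound (0.03–40 uM), at 37C. Rat cortical cultures on multiwell MEAs at DIV 13 or 15, spike threshold 8× rms noise.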

[7] = target: Estrogen receptor (Homo sapiens) (UniProt P03372); experiment: CCTE_Deisenroth_AIME_384WELL_LUC_Active: CCTE's 384-well Estrogen Receptor Transactivation Assay with AIME metabolic competence (ERTA luciferase; metabolism positive), Deisenroth Lab (AID 2284030; active = hit-call score of the fitted dose curve at least 0.9, where 1 is the maximum)
Outline: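 Test chemicals (10-point series, 0.002 - 200 uM) were preincubated 2 hours with alginate-immobilized phenobarbital/beta-naphthoflavone-induced male Sprague Dawley rat liver S9; conditioned medium then went onto VM7Luc4E2 breast cells for 24 hour. Luciferase gain-of-signal fitted relative to 17beta-estradiol.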

[8] = CCTE_Shafer_MEA_dev_firing_rate_mean: CCTE's Neural Network Formation Assay for Mean Firing Rate, Shafer Lab (AID 2284031);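 for AC50: curve fitted for loss of firing so AC50 reflects decreased mean firing rate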
Outline: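 Spike frequency (spikes/recording length, averaged over active electrodes) was recorded on days 5, 7, 9 and 12 and collapsed to AUC; rat cortical cultures received compound continuously over 12 days of network development.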

[9] = CCTE_Shafer_MEA_dev_per_burst_spike_percent: CCTE's Neural Network Formation Assay for Percent of Spikes in a Burst, Shafer Lab (AID 2284032);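 for AC50: fitted as a decrease in burst spike percentage below DMSO baseline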
Outline: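 Value is trapezoidal AUC over recordings on days 5, 7, 9 and 12 of the well-mean fraction of spikes falling in single-electrode bursts; rat cortical cultures exposed continuously from plating, treatment renewed DIV 5 and 9, fitted downward against DMSO.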

[10] = CCTE_Deisenroth_AIME_96WELL_CTox_Active: Cytotoxicity Assessment (CTOX) in CCTE's 96-well Estrogen Receptor Transactivation Assay with AIME metabolic competence (metabolism positive), Deisenroth Lab (AID 2284028; active = hit-call score of the fitted dose curve at least 0.9, where 1 is the maximum)
Outline: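 Cytotoxicity in VM7Luc4E2 breast cells after 24 h exposure to medium from a 2 h metabolic pre-incubation with induced rat hepatic S9 in alginate microspheres; fluorescent live-cell protease readout, 10-point series 0.002–200 uM, n=4.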

Measured: AC50

Chain of Estrogen receptor (Homo sapiens) (P03372 whole entry, looked up): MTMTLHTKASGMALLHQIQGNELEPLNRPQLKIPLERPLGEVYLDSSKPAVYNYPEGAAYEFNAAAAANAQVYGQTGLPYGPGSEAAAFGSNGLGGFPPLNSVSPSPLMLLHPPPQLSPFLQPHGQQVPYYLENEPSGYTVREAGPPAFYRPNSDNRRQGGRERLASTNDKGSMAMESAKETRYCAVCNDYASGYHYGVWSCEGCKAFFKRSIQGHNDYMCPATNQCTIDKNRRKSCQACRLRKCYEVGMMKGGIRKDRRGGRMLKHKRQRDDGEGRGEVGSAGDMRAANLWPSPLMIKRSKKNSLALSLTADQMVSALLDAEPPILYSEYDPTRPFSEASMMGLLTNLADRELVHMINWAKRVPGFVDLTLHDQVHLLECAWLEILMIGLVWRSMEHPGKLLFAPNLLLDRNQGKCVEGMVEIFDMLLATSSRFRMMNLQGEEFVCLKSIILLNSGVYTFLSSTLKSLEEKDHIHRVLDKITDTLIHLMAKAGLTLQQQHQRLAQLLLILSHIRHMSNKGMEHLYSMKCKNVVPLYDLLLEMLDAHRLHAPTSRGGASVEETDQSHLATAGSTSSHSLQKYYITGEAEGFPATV

O=[N+]([O-])c1ccc(Oc2ccc(Cl)cc2Cl)cc1
active: [2] 10.8 µM | [3] 20 µM | [5] 10.9 µM | [6] 10.9 µM
inactive: [1] | [4]

O=Cc1ccco1
inactive: [1] | [2] | [3] | [4] | [5] | [6]

CCN(CC)CCO
inactive: [1] | [2] | [3] | [4] | [5] | [6]

CCC(C)c1ccc(O)cc1 (stereo unspecified)
inactive: [1] | [4]
active: [2] 30 µM | [3] 33.9 µM | [5] 30.5 µM | [6] 30.5 µM

CCN(CC)N=O
inactive: [1] | [2] | [3] | [4] | [5] | [6]

CCCCCCCCn1sccc1=O
inactive: [4]
active: [1] 3.28 µM | [2] 7.57 µM | [3] 8.61 µM | [5] 11.5 µM | [6] 6.04 µM

ClCCOCCCl
inactive: [1] | [2] | [3] | [4] | [5] | [6]

CC(C)(OOC(C)(C)c1ccccc1)c1ccccc1
inactive: [1] | [2] | [3] | [4] | [5] | [6]

O=C(Oc1ccc(Br)cc1)N1CCN2CCC1CC2
inactive: [2] | [3] | [4] | [5] | [6] | [7]
active: [1] 20 µM

Cc1ccc(N)c(N)c1
active: [3] 9.87 µM | [6] 20 µM
inactive: [1] | [2] | [4] | [5]

CCC[CH2][Sn]([Cl])([CH2]CCC)[CH2]CCC
inactive: [1] | [2] | [3] | [5]
active: [2] 0.239 µM | [3] 0.243 µM | [4] 16.8 nM and 54 nM | [5] 0.463 µM | [6] 237 nM and 322 nM | [8] 0.00892 µM | [9] 0.0758 µM

c1ccc(N=Nc2ccccc2)cc1
active: [3] 5.14 µM
inactive: [1] | [2] | [4] | [5] | [6]

c1ccc(NNc2ccccc2)cc1
active: [5] 29.7 µM | [6] 29.6 µM
inactive: [1] | [2] | [3] | [4]

O=C(N[C@H](c1ccccc1)[C@@H]1CN2CCC1CC2)c1c(Cl)ccc(C(F)(F)F)c1Cl
inactive: [1] | [2] | [3] | [4] | [6]
active: [5] 18.5 µM

CCCCOC(=O)c1ccccc1C(=O)OCc1ccccc1
inactive: [4] | [10] | [8] | [9]
active: [1] 2.58 µM | [2] 5 µM | [3] 8.11 µM | [5] 6.42 µM | [6] 7.33 µM

CCCCCOC(=O)c1ccccc1C(=O)OCCCCC
inactive: [1] | [4] | [7]
active: [2] 4.73 µM | [3] 26.4 µM | [5] 2.82 µM | [6] 12.4 µM

N#CC(Br)Br
inactive: [1] | [2] | [3] | [4] | [5] | [6]

ClC1=C(Cl)C2(Cl)C3C(Cl)C=CC3C1(Cl)C2(Cl)Cl (stereo unspecified)
active: [1] 4.22 µM | [4] 4.37 µM | [8] 4.54 µM | [9] 4.18 µM
inactive: [2] | [3] | [5] | [6]

Cc1cc(N=Nc2ccccc2C)ccc1N
active: [5] 30.1 µM | [6] 28.7 µM
inactive: [1] | [2] | [3] | [4]

O=[N+]([O-])C(Br)(CO)CO
active: [3] 35.8 µM | [6] 30.9 µM
inactive: [1] | [2] | [4] | [5]

C[N+](C)(C)CC1CO1 (stereo unspecified)
inactive: [1] | [2] | [3] | [4] | [5] | [6] | [7]

Clc1ccc(C(c2ccc(Cl)cc2)C(Cl)Cl)cc1
active: [1] 2.37 µM | [2] 6.77 µM | [3] 7.42 µM | [5] 11.4 µM | [6] 4.76 µM | [8] 8.59 µM | [9] 4.86 µM
inactive: [4]

Cc1ccc([N+](=O)[O-])cc1
inactive: [7]

OCCOCCO
inactive: [7] | [8] | [9]

[O-][Cl+]O
inactive: [7] | [8] | [9]

COC(=O)Nc1nc2ccccc2[nH]1
inactive: [1] | [2] | [3] | [4] | [5] | [6] | [8] | [9]

Nc1cc(Cl)cc(C(=O)O)c1Cl
inactive: [8] | [9]

[Cl-].[Cl-].[Hg+2]
active: [5] 29.3 µM | [6] 28.2 µM | [8] 0.911 µM | [9] 0.882 µM
inactive: [1] | [2] | [3] | [4]

C1=Cc2cccc3cccc1c23
inactive: [8] | [9]

CNC(=O)Oc1cccc2c1OC(C)(C)C2
inactive: [8] | [9]
active: [7] 100 µM | [9] 15.5 µM

CCOc1cccc(C2(N3CCN(c4ccccc4)CC3)CCC(C)CC2)c1 (stereo unspecified)
inactive: [7]

O=P(OCCCl)(OCCCl)OCCCl
inactive: [1] | [2] | [3] | [4] | [5] | [6] | [8] | [9]

CC(C)(C)C(O)(CCc1ccc(Cl)cc1)Cn1cncn1 (stereo unspecified)
active: [1] 1.22 µM | [5] 20 µM | [9] 15 µM
inactive: [2] | [3] | [4] | [6] | [8]

O=C(Nc1ccccc1)c1ccccc1I
active: [7] 38.4 µM

COP(=S)(OC)SCN1C(=O)c2ccccc2C1=O
active: [8] 83.2 µM | [9] 32.8 µM and 51.5 µM
inactive: [8]

CCNS(=O)(=O)C(F)(F)C(F)(F)C(F)(F)C(F)(F)C(F)(F)C(F)(F)C(F)(F)C(F)(F)F
inactive: [8]
active: [9] 15 µM and 3.54 µM

CN(C)[C@@H]1C(=O)C(C(N)=O)=C(O)[C@@]2(O)C(=O)C3=C(O)c4c(O)cccc4[C@@](C)(O)[C@H]3C[C@@H]12
inactive: [8] | [9]

ClC1=C(Cl)[C@]2(Cl)[C@H]3[C@H]([C@@H]4C=C[C@H]3C4)[C@@]1(Cl)C2(Cl)Cl
active: [8] 3.92 µM | [9] 5.76 µM
inactive: [1] | [2] | [3] | [4] | [5] | [6]

CC(C)COC(=O)c1ccccc1C(=O)OCC(C)C
active: [1] 6.67 µM | [2] 8.5 µM | [5] 5.62 µM | [6] 9.02 µM | [9] 23.1 µM
inactive: [3] | [4] | [8]

CC(C)(O)c1cnn2c(-c3ccc(F)c(-c4c(F)cccc4C#N)c3)cnc2n1
inactive: [1] | [4] | [8]
active: [2] 3.97 µM | [3] 30.8 µM | [5] 3.97 µM | [6] 35.8 µM | [9] 10 µM

OCCCBr
inactive: [7]

Clc1ccc(C(c2ccc(Cl)cc2)C(Cl)(Cl)Cl)cc1
inactive: [1] | [2] | [4] | [5]
active: [3] 4.24 µM | [6] 10.6 µM | [8] 7.7 µM and 10.1 µM | [9] 3.45 µM and 6.66 µM
